Screening data: PubChem, National Center for Advancing Translational Sciences (NCATS)
An excerpt weighted towards active compounds, which were near 1.2% of everything screened.
HttQ103 aggreg: qHTS Multiplex Assay to Identify Dual Action Probes in a Cell Model of Huntington: Aggregate Formation (GFP). PC12 HttQ103-GFP aggregates, Acumen cytometry, 40 h. Potency, µM (titrated, usually from 46.1 µM), without a hit: at the highest dose activity change, negative = inhibition, actives largely listed as inhibitors. 1.1% of 220,000 active. AID 1688, 2009; also: potency is read from the fitted curve at half-maximal effect; % is scaled to controls: 0 for no effect and ±100 for the full control effect; nearly all actives have a fitted effect of over 60% in size
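Aggregates are detected as GFP objects 1–25 µm with signal 6 STDEV over background in lysates of induced PC12 cells. These carry Huntingtin exon 1 with 103 glutamines fused to GFP under an ecdysone promoter; compounds titrated.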
aGal spleen mod: qHTS Assay for Inhibitors and Activators of Human alpha-Galactosidase From Spleen Homogenate | Alpha-galactosidase A (Homo sapiens), P06280 | human spleen homogenate, 4MU-alpha-Gal fluorescence, 40 min | Potency, µM (highest dose often 80 µM), for inactives: at the top dose activity change, negative = inhibition, hits mostly inhibitors | 0.008% of 240,000 active;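 also: potency is read from the fitted curve at half-maximal effect; 0% = enzyme with vehicle and -100% = no enzyme basal signal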
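Human spleen homogenate (1 ug) as enzyme source, 4-methylumbelliferyl-alpha-D-galactopyranoside 1 mM final, citrate/phosphate pH 5.0 with 0.01% Tween-20. Compounds 40 min at 37C, NaOH/glycine stop; fluorescence Ex 365/Em 440, Hill-fit AC50.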
HTT ATP protect: qHTS Multiplex Assay to Identify Dual Action Probes in a Cell Model of Huntington: Cytoprotection (ATP). PC12 HTT-Q103 induced, cytoprotection, ATP luminescence, 40 h. Potency, µM (highest dose often 56.4 µM), for the others: cytoprotection (ATP increase), most hits filed as activators. 0.14% of 230,000 active. AID 1471, 2008; also: potency is read from the fitted curve at half-maximal effect; % of control where 0% means no effect; nearly all actives have a fitted effect of over 45% in size
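PC12 cells with ecdysone-inducible HTT exon 1 Q103-GFP, induced with 100 nM tebufenozide and co-treated with library compounds in a dose series (1536-well, 1500 cells/well). Cytoprotection read as ATP content by ATPlite luminescence.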
GLA inh pH 4.5: qHTS Assay for Inhibitors of Human alpha-Galactosidase at pH 4.5. 230,000 tested, under 10 active. purified enzyme, 4-MU-alpha-Gal fluorescence, pH 4.5. Alpha-galactosidase A (Homo sapiens), P06280. AID 1467, 2008. activity change, negative = inhibition, % at 105 µM;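 also: 0% = full activity with enzyme and -100% = basal without enzyme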
Target sequence (P06280 whole entry, looked up): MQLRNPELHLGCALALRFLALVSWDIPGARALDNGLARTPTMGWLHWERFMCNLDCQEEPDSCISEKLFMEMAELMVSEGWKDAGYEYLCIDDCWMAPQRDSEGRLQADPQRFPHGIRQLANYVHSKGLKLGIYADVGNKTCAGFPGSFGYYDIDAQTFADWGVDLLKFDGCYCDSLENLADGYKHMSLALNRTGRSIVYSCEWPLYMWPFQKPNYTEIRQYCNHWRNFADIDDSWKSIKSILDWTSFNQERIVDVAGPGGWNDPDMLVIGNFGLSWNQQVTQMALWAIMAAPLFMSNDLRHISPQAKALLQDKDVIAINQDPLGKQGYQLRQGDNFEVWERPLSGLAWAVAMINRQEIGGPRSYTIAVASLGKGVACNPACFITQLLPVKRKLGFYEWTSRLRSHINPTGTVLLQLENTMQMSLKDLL
* marks the source's active call; other numbers are inactive results; ? = inconclusive; . = no result shown; [ ] = dose if it differs, or a comment. Calls follow the shape of the dose curve; as a rule, active = well fitted curve in the direction sought with a large enough effect; inconclusive = small, poorly fitted or top-dose-only effect, or another doubt; inactive = no such curve, though single readings can be large; an effect the other way counts as inactive or inconclusive.

SMILES | HttQ103 aggreg | aGal spleen mod | HTT ATP protect | GLA inh pH 4.5
CCCN(c1ccc(OCC)cc1)c1ncnc2nc[nH]c12 | 11µM* | 1% | 6%[10 µM] | -2
CS(=O)(=O)c1ncc(Cl)c(C(=O)Nc2ccc(N3CCOCC3)cc2)n1 | 11µM* | 4% | -22%[10 µM] | 6
Cc1cc(C)c2c(N)c3cccc(C)c3nc2n1 | 13µM* | 19% | . | 5
c1coc(CNc2nc(-c3ccncc3)cs2)c1 | 14µM* | 22% | -13%[10 µM] | -1
CC(C)CCn1cnc2c1c(=O)n(C)c(=O)n2C | -23% | 8% | -10%[0.074 µM] | -4
CC(=O)NCCCC[C@H](NC(=O)OC(C)(C)C)C(=O)Nc1ccc2c(C(F)(F)F)cc(=O)oc2c1 | . | 26% | . | .
CC(C)(C)n1ncc(Oc2ccccc2[N+](=O)[O-])c(Cl)c1=O | 13µM* | 2% | . | -1
Cc1ccc2oc(-c3ccccc3)c(C(=O)O)c(=O)c2c1 | 10µM* | 5% | -59% | 5
C=C1C(=O)[C@]23[C@H](O)[C@H]1CC[C@H]2[C@@]12COC3(O)[C@H](O)[C@@H]1C(C)(C)CC[C@@H]2O | . | -3% | . | -1
COC(=O)c1sccc1OCc1cccc(OC)c1 | 15% | 4% | 2% | 1
CN(C)C(=O)c1ccc(NC(=O)c2cncc(Br)c2)cc1 | 16µM* | -1% | 20%[10 µM] | 1
Cc1cccc(CNc2ccnc(-c3ccc(C(=O)N(C)C)cc3)n2)c1 | . | -7% | -12% | -11
COc1ccc(C2CC(c3ccccc3)Oc3cc(C)cc(C)c32)cc1 (configuration not stated) | . | 5% | . | .
COc1cc(C(N)=O)ccc1OCc1ccccc1 | 4% | 0% | -29% | 4
N=C1Sc2ccccc2C2=NCCCN12 | . | -10% | -38%[1.9 µM] | 0
CN(C)c1ccc(C(=O)NN2C(=O)c3ccccc3C2=O)cc1 | -17% | -2% | -16% | -2
CC1=CC(=C(c2ccc(N)cc2)c2ccc(N)cc2)C=CC1=N | 7.9µM* | . | -62% | .
Cn1c(N)c(N2CCCCC2)c(=O)n(CC(=O)Nc2ccc(Cl)c(Cl)c2)c1=O | -8% | -2% | -13% | -4
Cc1nn(C)c2nc(NNC(=O)Nc3cc(Cl)nc(Cl)c3)cc(C(C)C)c12 | . | 3% | . | -2
C=C1c2ccccc2O[C@H](C(=O)OCC)[C@@H]1CC(C)(C)c1ccccc1 | . | -8%[119 µM] | 13% | -7
Cc1ccc(OCC(=O)N2CCN(C(=O)c3ccncc3)CC2)cc1 | 0.028µM* | 1% | . | 9
CCN=c1scc(-c2ccc3c(c2)NC(=O)CO3)n1N=C1CCCC1 | 11µM* | 0% | -43% | 3
CCCCCCCCn1ccc(=N)cc1 | -45%[9.22 µM] | 0% | -64%[10 µM] | -5
Cn1c(=O)n(C)c2cc(NS(=O)(=O)c3ccc4c(c3)CCCC4)ccc21 | 2.8µM* | 5% | -12%[0.074 µM] | 4
CSc1ncnc2nc[nH]c12 | . | . | -21% | .
SMILES | HttQ103 aggreg | aGal spleen mod | HTT ATP protect | GLA inh pH 4.5
N/C(=N\OC(=O)C(c1ccccc1)c1ccccc1)c1cccnc1 | 0.71µM* | -9% | 12% | 4
CC(C)(C)C(=O)NCCCC(=O)O | 0% | . | 2% | .
COc1ccc(-n2c(-c3ccccc3)c[n+]3c2CCC3)cc1 | 2%[9.22 µM] | 3% | 4%[10 µM] | -2
O=S(c1ccc2ccccc2c1)c1cnns1 (configuration not stated) | 18µM* | 1% | -88% | 1
O=C(Nc1nnc(C2CC2)o1)c1ccc(S(=O)(=O)N2CCCc3ccccc32)cc1 | 11µM* | 0% | -17% | -3
CCOC(=O)c1sc(NC(=O)Nc2ccc(Cl)cc2)cc1C | 22µM* | 10% | -6%[10 µM] | -15
CCOC(=O)c1ccc(COC(=O)CCc2nc3ccccc3[nH]c2=O)o1 | 2.8µM* | -3% | -7%[10 µM] | -4
C[C@H](N)CCCP(=O)(O)O | . | 8% | -15% | .
O=C(O)c1ccc2c(c1)C(=O)N([C@@H](Cc1ccc(O)cc1)C(=O)O)C2=O | . | 3% | . | .
COc1cc2c(cc1OC)CN(Cc1nc3ccsc3c(=O)[nH]1)CC2 | 4µM* | 2% | 23%[10 µM] | 4
CCCn1c(-c2nonc2N)nc2ccccc21 | 13µM* | 1% | 3%[10 µM] | 0
COc1cc(OC)c(-c2c3cc(O)c(=O)cc-3oc3cc(O)c(O)cc23)cc1OC | 4µM* | -3% | 5%[10 µM] | -6
Oc1ccccc1C1CC(c2cccs2)=NC(c2cccc(Br)c2)N1 (configuration not stated) | 11µM* | -9% | -47% | -13[21.1 µM]
O=S(=O)(Nc1cccc2cccnc12)c1ccccc1 | . | -5% | . | .
O=c1c2c3nc4ccccc4nc3n(/N=C/c3cccs3)c2ncn1-c1ccccc1 | 1.8µM* | -19% | -8%[0.074 µM] | 4
O=C(c1cnn2c1NC(c1ccco1)CC2C(F)(F)F)N1CCN(c2cccc(Cl)c2)CC1 (configuration not stated) | 22µM* | -4% | -6%[0.074 µM] | -8
O=C(NC1CCCCC1)C(c1cccnc1)N(C(=O)CCl)c1ccc(F)cc1 (configuration not stated) | 6.3µM* | 5% | -71%[10 µM] | 5
CC(C)Cn1c(/C=N/Nc2nc3ccccc3[nH]2)nc2ccccc21 | 6.3µM* | -4% | -40%[10 µM] | -10
CN(CCOc1ccccc1)c1ccc(S(=O)(=O)N2CCCCC2)cn1 | -32% | 2% | -33% | -29
CCCNc1nc2c(c(=O)n(C)c(=O)n2C)n1Cc1cccc(C)c1 | 14µM* | -16% | 10%[10 µM] | -7
Cc1ccc2[nH]c3c(N4CCCCCC4)ncnc3c2c1 | 8.9µM* | 1% | 9%[1.9 µM] | -1
COc1ccc2nc(NC(=O)Nc3ccccc3)sc2c1 | 6% | -6% | -230% | 1
COc1ccc(N/N=C(\C#N)C(=N)SCc2ccccc2)cc1 | 7.9µM* | 12% | ? | -2[21.1 µM]
CC(C)CNC(=O)c1cc(-c2ccco2)on1 | ? | 9% | 7% | 3
CC(C)(C)CC(C)(C)c1ccc(OCCO)cc1 | 2% | 10% | 8% | .
NCCCC[C@H](NC(=O)[C@@H]1CCCN1C(=O)[C@H](CO)NC(=O)[C@H](CC(=O)O)NC(=O)CNC(=O)[C@H](CCCN=C(N)N)NC(=O)CN)C(=O)O | . | -4% | . | .
